# Experimental data as given in the supplement of paper PMC7858590.
# ± gives the standard deviation of the averaged measurements. The full ranking holds about 3,800 compounds; the median of “cell shape (eccentricity) Z-score vs DMSO control” is about 1.1, and the lowest 2% start at about -4.7. Only a selection was taken, and the lowest values are over-represented in it overall.
# Tested on: human monocyte-derived macrophages (M0)
# Assay: cell shape (eccentricity) Z-score vs DMSO control; higher = more elongated, M2-like morphology
# Conditions: 20 µM; 24 h; macrophage state: M0 (M-CSF)
# Experimental: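 Primary human monocyte-derived macrophages (M-CSF differentiated, pooled from 4 donors, 5000 cells/well in 384-well plates) were treated with each compound at 20 uM for 24 h, then fixed and stained with phalloidin/DAPI and imaged on an Opera Phenix (6 fields, about 1000 cells/well). Cell eccentricity was measured with CellProfiler, and a Z-score (t-test) was computed against 4 DMSO control wells in the same row. Negative values mean round (M1-like) cells and positive values mean elongated (M2-like) cells; the paper's hit cutoffs are Z <= -4 (M1) and Z >= 6 (M2). Scale: negative = round, M1-like.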
row,Compound,cell shape (Z-score)
1,c1ccc2c(c1)[I+]c1ccccc1-2,-7.52
2,CC1(C)C(=O)C=C[C@@]2(C)C1C[C@@H](O)[C@]1(C)C2CC[C@@]2(C)[C@H](c3ccoc3)OC(=O)[C@H]3O[C@]321 (stereo not given in full),1.86
3,Cc1c(C(=O)c2cccc3ccccc23)c2cccc3c2n1[C@H](CN1CCOCC1)CO3,-5.15
4,CC(=O)O[C@@H]1C[C@@]2(C)[C@H](c3ccoc3)C[C@H]3O[C@]32[C@]2(C)C(=O)C(=O)C3C(C)(C)C(=O)C=C[C@]3(C)C12 (stereo not given in full),-3.62
5,c1cncc(C2=NCCC2)c1,0.998
6,Cc1c(C(=O)c2cccc3ccccc23)c2cccc3c2n1[C@@H](CN1CCOCC1)CO3,3.85
7,CC(C)CC1C(=O)N2CCC[C@H]2C2(O)O[C@](NC(=O)C3C=C4c5cccc6[nH]c(Br)c(c56)C[C@H]4N(C)C3)(C(C)C)C(=O)N12 (stereo not given in full),4.71
8,CN1C[C@H](C(=O)N[C@]2(C)O[C@@]3(O)[C@@H]4CCCN4C(=O)[C@H](Cc4ccccc4)N3C2=O)C[C@@H]2c3cccc4[nH]cc(c34)C[C@H]21,3.57
9,C=C[C@H]1C[N@@]2CC[C@H]1C[C@H]2[C@H](O)c1ccnc2ccccc12,2.46
10,C[C@@]12C[C@@H](c3ccoc3)OC(=O)C1CC[C@]1(C)[C@H]2[C@H]2C=C[C@]1(O)C(=O)O2 (stereo not given in full),-0.795
11,CC(C)(C)c1cc(C=C(C#N)C#N)cc(C(C)(C)C)c1O,-0.65
12,C=CCC1(C(C)CCC)C(=O)N=C(S)NC1=O (stereo not given),2.85
13,COc1ccc2c3c([nH]c2c1)[C@H](CC(C)C)N1C(=O)[C@H](CCC(=O)OC(C)(C)C)NC(=O)[C@@H]1C3,9.45
14,O=C1NCN(c2ccccc2)C12CCN(CCCOc1ccc(F)cc1)CC2,1.17
15,Cc1ccc2c(c1)Cc1c(C(=O)NC3CCCCC3)nn(-c3ccc(Cl)cc3Cl)c1-2,2.43
16,O=C1c2ccccc2C(=O)c2ccccc21,1.99
17,COc1cc([C@@H]2c3cc4c(cc3[C@H](OC(C)=O)[C@H]3COC(=O)[C@H]23)OCO4)cc(OC)c1OC,9.18
18,CCCn1c(C)c(C(=O)c2cccc3ccccc23)c2ccccc21,1.57
19,Cc1c([N+](=O)[O-])oc2ccc3ccccc3c12,-0.364
20,C(=C\c1ccccc1)/CN1CCN(CCOC(c2ccccc2)c2ccccc2)CC1,-5.62
21,COc1ccc2c(c1)[nH]c1c(C)nccc12,-5.5
22,O=c1[nH]c2ccccc2n1CCCN1CCC(n2c(=O)[nH]c3cc(Cl)ccc32)CC1,-1.03

row,Compound,cell shape (Z-score)
1,CC[C@@H](C(=O)[C@@H](C)[C@@H](O)[C@H](C)[C@@H]1O[C@@H]([C@@H](CC)C(=O)O)CC[C@@H]1C)[C@H]1OC2(C=C[C@@H](O)[C@]3(CC[C@@](C)(C4CC[C@](O)(CC)[C@H](C)O4)O3)O2)[C@H](C)C[C@@H]1C (stereo not given in full),1.16
2,Fc1ccc(C(OCCN2CCN(CCCc3ccccc3)CC2)c2ccc(F)cc2)cc1,-0.302
3,C[C@H]1O[C@@H](O[C@H]2CC[C@]3(CO)C4CC[C@]5(C)[C@@H](C6=CC(=O)OC6)CC[C@]5(O)C4CC[C@H]3C2)[C@H](O)[C@H](O)[C@@H]1O (stereo not given in full),1.31
4,CN([N+][O-])c1cc(O)ccc1O,-4.54
5,CC(C)(O)CCC(=O)[C@](C)(O)[C@H]1[C@H](O)C[C@@]2(C)[C@@H]3CC=C4C(C=C(O[C@@H]5O[C@H](CO)[C@@H](O)[C@H](O)[C@H]5O)C(=O)C4(C)C)[C@]3(C)C(=O)C[C@]12C (stereo not given in full),1.51
6,CC(=O)O[C@@H]1CC2C(C)(C)C(=O)C=C[C@]2(C)C2CC[C@]3(C)C(=CC(=O)O[C@H]3c3ccoc3)[C@@]21C (stereo not given in full),-6.06
7,CN(C)C(=O)Oc1cc(OC(=O)N(C)C)cc(C(O)CNC(C)(C)C)c1 (stereo not given),2.11
8,CC1=CC(=O)c2c(O)cccc2C1=O,-4.68
9,CN1c2ccccc2C(NCCCCCCC(=O)O)c2ccc(Cl)cc2S1(=O)=O (stereo not given),0.787
10,CC12C(=O)OC(=O)C1(C)C1CCC2O1 (stereo not given),-12.8
11,Clc1ccc(C(OCCN2CCCCC2)c2ccccc2)cc1 (stereo not given),9.16
12,COc1cc2c(c(OC)c1OC)-c1ccc(OC)c(=O)cc1C(NC(C)=O)CC2 (stereo not given),8.73
13,N#CC(C#N)=Cc1cc(O)c(O)c([N+](=O)[O-])c1,-0.026
14,O=C(N[C@H]1CN2CCC1CC2)c1ccc(Cl)cc1,1.37
15,CC(C)[C@]12O[C@H]1[C@@H]1O[C@]13[C@]1(O[C@H]1CC1C4=C(CC[C@@]13C)C(=O)OC4)[C@@H]2O (stereo not given in full),8.48
16,O=c1ccc2cc(O[C@@H]3O[C@H](CO)[C@@H](O)[C@H](O)[C@H]3O)c(O)cc2o1,2.48
17,CC(C)(O)c1cc(O)c2c(c1)CCC1C(C)(C(=O)O)CCCC21C (stereo not given),0.93
18,CC(C)c1c(CN(C)C(C)Cc2ccccc2)n(C)n(-c2ccccc2)c1=O (stereo not given),2.2
19,C=C1[C@@H](C)[C@H]2[C@H](Cc3ccccc3)NC(=O)[C@]23OC(=O)/C=C/[C@H](O)CCC[C@@H](C)C/C=C/[C@H]3[C@@H]1O,-24.4
20,C=CCN1C[C@H](C)N([C@H](c2ccc(C(=O)N(CC)CC)cc2)c2cccc(O)c2)C[C@H]1C,1.38
21,C/C=C/c1ccc2c(c1)OCO2,2.7
22,O=C1Nc2ccccc2C2(CCN(CCc3ccc(C(F)(F)F)cc3)CC2)O1,-0.107

row,Compound,cell shape (Z-score)
1,c1ccc(CCCN2CCN(CCOC(c3ccccc3)c3ccccc3)CC2)cc1,4.69
2,CN1CCc2cc3c(cc2[C@H]1C1OC(=O)c2c1ccc1c2OCO1)OCO3 (stereo not given in full),0.327
3,COc1cc(Br)c(OC)c2c1C(CN)C2 (stereo not given),-4.96
4,CCCCC/C=C\C/C=C\C/C=C\C/C=C\CCCC(=O)NCc1ccc(O)c(OC)c1,-0.144
5,CO[C@@H]1[C@H](O)[C@@H](O[C@@H]2C[C@H]3CC[C@@H]4C(CC[C@]5(C)[C@@H](C6=CC(=O)OC6)CC[C@]45O)[C@@]3(C)[C@H](O)C2)O[C@H](C)[C@@H]1O[C@@H]1O[C@H](CO)[C@@H](O)[C@H](O)[C@H]1O (stereo not given in full),-2.59 ± 0.87
6,CCNC(=O)C1OC(n2cnc3c(N)ncnc32)C(O)C1O (stereo not given),4.21
7,C(=Cc1ccccc1)CN1CCN(CCOC(c2ccccc2)c2ccccc2)CC1,1.98
8,CC(=O)O[C@@H](c1nc2ccccc2c(=O)n1[C@@H]1C[C@@]2(OC1=O)c1ccccc1N1C(=O)[C@H](C)N(O)[C@@H]12)C(C)C,2.14
9,O=c1[nH]c2ccccc2n1C1CCN(CCCC(c2ccc(F)cc2)c2ccc(F)cc2)CC1,-6.33
10,CCCN(CCC)C1CCc2c(OC)cccc2C1C (stereo not given),4.87
11,C[C@]12CCC3C(CC[C@]4(O)C[C@@H](O)CC[C@]34C=O)[C@@]1(O)CCC2C1=CC(=O)OC1 (stereo not given in full),-3.05
12,CC(=Cc1csc(C)n1)[C@H]1C[C@@H]2O[C@]2(C)CCC[C@H](C)[C@H](O)[C@@H](C)C(=O)C(C)(C)[C@@H](O)CC(=O)O1,0.111
13,CCOC(=O)c1ncn2c1CN(C)C(=O)c1cc(N=[N+]=[N-])ccc1-2,2.52
14,O=C(Cc1ccc(Cl)c(Cl)c1)N1CCCCC1CN1CCCC1 (stereo not given),-0.746
15,CC(N)Cn1ccc2cc(F)c(Cl)cc21 (stereo not given),0.211
16,CC(=O)O[C@H]1C[C@@H](OC(C)=O)C(C)(C)C2C[C@@H](OC(C)=O)[C@]3(C)C(CC[C@@]4(C)[C@H](c5ccoc5)C(=O)[C@H]5O[C@]543)[C@]21C (stereo not given in full),0.275
17,COc1ccc2c(c1O)-c1cc(O)cc3c1[C@@H](C2)N(C)CC3,0.611
18,CC(C)(O)/C=C/C(=O)[C@](C)(O)C1[C@H](O)C[C@@]2(C)C3CC=C4C(CC(=O)C(=O)C4(C)C)[C@]3(C)C(=O)C[C@]12C (stereo not given in full),-23.9
19,Fc1ccc(C(OCCN2CCN(CC=Cc3ccccc3)CC2)c2ccc(F)cc2)cc1,-4.91
20,C[C@H]1O[C@@H](O[C@H]2CC[C@]3(CO)C4CC[C@]5(C)[C@@H](C6=CC(=O)OC6)CC[C@]5(O)[C@@H]4CC[C@H]3C2)[C@H](O)[C@H](O)[C@@H]1O[C@@H]1O[C@H](CO)[C@@H](O)[C@H](O)[C@H]1O (stereo not given in full),-6
21,CC(C)NCC(O)c1ccc(N)c(C#N)c1 (stereo not given),-0.285
